Molecules are shown by their SMILES. Several values for one entry are separate records, joined by “and”; a condition that tells them apart may be missing. Equal values may be shown once. Where a name gives a salt, the structure may show the parent alone. ± gives the standard deviation.

The assay deals with THP-1 macrophages infected with Mycobacterium tuberculosis H37Rv. Description: intracellular M.tb growth inhibition relative to DMSO (0) and 4 uM bedaquiline (100); higher = stronger inhibition of intracellular bacterial growth. The note with it: 10 µM; 4 days. Here is the method: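 OICR kinase inhibitor library screened in duplicate at 10 uM against THP-1 macrophages (PMA-differentiated) infected with M. tuberculosis H37Rv-pTEC27 (tdTomato RFP), 4 days at 37 C. Rows with complete host cell loss (placeholder inhibition 0, cell loss 100) were removed.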
On to `Nc1cc(C(F)(F)F)c(-c2cc(N3CCOCC3)nc(N3CCOCC3)n2)cn1`, for which the “intracellular M.tb growth inhibition” value is -76.8 ± 110%. For the compound `Nc1ccc(-c2cccc3c(=O)cc(N4CCOCC4)oc23)cc1`, the “intracellular M.tb growth inhibition” value is -49 ± 35%. Turning to `N#C/C(=C(/N)Sc1ccc(N)cc1)c1ccccc1C(F)(F)F`, the “intracellular M.tb growth inhibition” value was 5.44 ± 36%. Consider `C[C@]1(O)C[C@@H](c2nc(-c3ccc4ccc(-c5ccccc5)nc4c3)c3c(N)nccn32)C1`, for which the “intracellular M.tb growth inhibition” value came to 39.2 ± 24%. Turning to `CS(=O)(=O)CCNCc1nc(-c2ccc3ncnc(Nc4ccc(OCc5cccc(F)c5)c(Cl)c4)c3c2)cs1`, the “intracellular M.tb growth inhibition” value turned out to be 37.8 ± 12%. Turning to `O=c1cc(-c2cccc3c2Sc2ccccc2S3)oc(N2CCOCC2)c1`, the “intracellular M.tb growth inhibition” value was found to be 3.07 ± 24%. With `O=C1NC(=O)/C(=C/c2ccc(-c3ccc(F)cc3O)o2)S1`, the “intracellular M.tb growth inhibition” value came out at 25.3 ± 6.9%. For `C[C@@]1(C(=O)Nc2ccc(F)nc2)CCCN1c1nc(Nc2cc(C3CC3)n[nH]2)c2cccn2n1`, the “intracellular M.tb growth inhibition” value is -265 ± 70%. `O=C(Nc1cc(C(F)(F)F)cc(C(F)(F)F)c1)c1cc(Cl)ccc1O`: the “intracellular M.tb growth inhibition” value is 64.7 ± 16%.

With `O=S(=O)(c1cccc2c(Cl)cccc12)N1CCCNCC1` [ML 9 hydrochloride], the “intracellular M.tb growth inhibition” value was -14 ± 4.8%. `Nc1ncnc2n[nH]c(Nc3ccc(F)cc3)c12`: the “intracellular M.tb growth inhibition” value is -2.38% and 4.47%. `CN1CCC(CNc2ccc3ncc(-c4cccc(OC(F)(F)F)c4)n3n2)CC1`: the “intracellular M.tb growth inhibition” value is 89.1 ± 24%.

For `COc1ccc(-c2ccc3c(N4CCOCC4)nc(N4C[C@@H](C)O[C@@H](C)C4)nc3n2)cc1CO`, the “intracellular M.tb growth inhibition” value was -282 ± 370%. The value for `O=C(O)c1ccc2c(c1)nc(Nc1cccc(Cl)c1)c1ccncc12` was -112 ± 130%; that for `Nc1[nH]nc2nc3ccccc3nc12` was 0.53 ± 68%. As to `COc1cc2nccc(Oc3ccc(NC(=O)Nc4cc(C)on4)c(Cl)c3)c2cc1OC`, the “intracellular M.tb growth inhibition” value was -5.89 ± 83%. The value for `Cc1cccc(-c2[nH]c(C(C)(C)C)nc2-c2ccc3c(c2)OCO3)n1` was -67.3 ± 53%; that for `OCCC#Cc1nc(-c2ccc(F)cc2)c(-c2ccncc2)n1CCCc1ccccc1` was 14.2 ± 4.9%. To `CCc1cc(Nc2nccc(-c3c(-c4ccc(OC)c(C(=O)Nc5c(F)cccc5F)c4)nc4ccccn34)n2)c(OC)cc1N1CCC(N2CCN(S(C)(=O)=O)CC2)CC1` belongs -49.9 ± 68%; to `Cc1ccc(NC(=O)c2ccc(CN3CCN(C)CC3)cc2)cc1Nc1nc(-c2cccnc2)cs1` [Masitinib mesylate], 95.5 ± 1.8%.

On to `CC(C)[C@H](CO)Nc1nc(Nc2ccc(C(=O)O)c(Cl)c2)c2ncn(C(C)C)c2n1` [Purvalanol B], for which the “intracellular M.tb growth inhibition” value was 2.54 ± 10%. For the compound `CC(=O)c1c(C)c2cnc(Nc3ccc(N4CCNCC4)cn3)nc2n(C2CCCC2)c1=O`, the “intracellular M.tb growth inhibition” value was -126 ± 210%. Regarding `CC(NC(=O)C(C#N)=Cc1ccc(O)c(O)c1)c1ccccc1` (stereo not given) [Tyrphostin B44], the “intracellular M.tb growth inhibition” value was -7.66 ± 34%. As for `Cn1cc(-c2cnc3ccc4ccc(CS(=O)(=O)NCc5ccccn5)cc4c(=O)c3c2)cn1`, the “intracellular M.tb growth inhibition” value is -162 ± 230%.

As to `Oc1cccc(-c2nc(N3CCOCC3)c3oc4ncccc4c3n2)c1`, the “intracellular M.tb growth inhibition” value is -62.7 ± 17%. Turning to `COc1cccc(-c2cc(=O)c3ccccc3o2)c1N`, the “intracellular M.tb growth inhibition” value was 27.4 ± 15%. Consider `NC(=O)Nc1sc(-c2ccc(F)cc2)cc1C(N)=O`, for which the “intracellular M.tb growth inhibition” value is -19 ± 13%. As for `CN(C)CCOc1ccc(-c2nc(-c3ccncc3)c(-c3ccc4c(c3)CC/C4=N\O)[nH]2)cc1`, the “intracellular M.tb growth inhibition” value worked out at 35.2 ± 75%. `COc1ccc2c3n(c(=NC(=O)c4cccnc4)nc2c1OC)CCN3`: the “intracellular M.tb growth inhibition” value was -0.0325 ± 8.7%. The value for `Cc1[nH]c(/C=C2\C(=O)Nc3ccc(S(=O)(=O)Cc4c(Cl)cccc4Cl)cc32)c(C)c1C(=O)N1CCC[C@@H]1CN1CCCC1` was 51 ± 13%; that for `CN1C(=O)C(Cc2c[nH]c3ccccc23)NC1=S` (stereo not given) [Necrostatin-1] was -8.08 ± 36%. Turning to `O=c1cc(N2CCOCC2)oc2c(-c3ccccc3)cccc12`, the “intracellular M.tb growth inhibition” value is -0.768 ± 100%. Consider `CCc1nc(-c2cccc(C)c2)c(-c2ccnc(NC(=O)c3ccccc3)c2)s1`, for which the “intracellular M.tb growth inhibition” value was 0.0588 ± 120%. For the compound `Oc1c2ccccc2c2c3c(cccc13)N=N2`, the “intracellular M.tb growth inhibition” value stood at 12.9 ± 20%. `COc1nccc(-c2c(-c3ccc(F)cc3)ncn2C2CCNCC2)n1`: the “intracellular M.tb growth inhibition” value is -58.3 ± 93%.

As for `C#Cc1cccc(Nc2ncnc3cc(OCCOC)c(OCCOC)cc23)c1` [Erlotinib HCl], the “intracellular M.tb growth inhibition” value was -17.4 ± 52%. For the compound `O=c1[nH]nc(Sc2ncc([N+](=O)[O-])s2)n1-c1ccc2c(c1)OCCO2`, the “intracellular M.tb growth inhibition” value was -22.3 ± 6%. Turning to `CCN(CC)CCNC(=O)c1c(C)[nH]c(/C=C2\C(=O)Nc3ccc(F)cc32)c1C` [Sunitinib Malate], the “intracellular M.tb growth inhibition” value is -45.8 ± 29%. `CO[C@H]1C[C@@H]2CC[C@@H](C)[C@@](O)(O2)C(=O)C(=O)N2CCCC[C@H]2C(=O)O[C@H]([C@H](C)C[C@@H]2CC[C@@H](O)[C@H](OC)C2)CC(=O)[C@H](C)/C=C(\C)[C@@H](O)[C@@H](OC)C(=O)[C@H](C)C[C@H](C)/C=C/C=C/C=C/1C` [Rapamycin]: the “intracellular M.tb growth inhibition” value turned out to be 15.9 ± 11%. In the case of `Nc1ccc(C(=O)Nc2cccc(-c3nc(N4CCOCC4)c4oc5ncccc5c4n3)c2)cn1`, the “intracellular M.tb growth inhibition” value was 17.6 ± 65%.

For the origin of these results see the supplement of paper PMC7530171.
